# HTR5A ag: HTR5A agonism, opioid heterodimer counter-screen | P47898 | HTR5A agonist assay, luminescence, cell-based | activation, % at 9.3 µM | actives 0.61% (n = 340,000); in the data active = activation mostly above about 9.5%, no sharp cut-off; inactive = mostly below about 7.6%;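 note: 0% = cells with vehicle only and 100% = reference agonist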
# HTR5A inv ctr: inverse agonist of human HTR5A in OPRM1-OPRD1 counter-screen; P47898; HTR5A cell line, luminescence, inverse agonism; inhibition, % at 9.3 µM; actives 0.083% (n = 340,000); in the data active = inhibition mostly above about 23%, no sharp cut-off; inactive = mostly below about 18%;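 note: 0% = cells with DMSO and 100% = no-cell wells with DMSO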
# bovine MsrA act: activators of bovine methionine sulfoxide reductase A; purified bovine MsrA, absorbance read-out; activation, % at 10.6 µM; actives 0.3% (n = 360,000); AID 602163; in the data active = activation above about 7.5%;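 note: 0% = vehicle and 100% = reference activator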
# MOR-DOR ag: OPRM1-OPRD1 heterodimerization agonism; actives 0.3% (n = 340,000); P35372+P41143; activation, % at 9.3 µM; cells, luminescence; AID 504326; in the data active = activation above about 18%;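 note: 0% = vehicle-treated cells and 100% = reference agonist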
# MsrA inhibitor: inhibits bovine methionine sulfoxide reductase A. inhibition, % at 15.5 µM. purified bovine MsrA, absorbance read-out. actives 0.75% (n = 360,000). AID 651718; in the data active = inhibition above about 4.5%;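 note: 0% = vehicle wells with enzyme and 100% = reference inhibitor wells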
# OPRM1-OPRD1 inv: inverse agonist of human OPRM1-OPRD1 heterodimerization; P35372+P41143; cell-based MOR-DOR heterodimer luminescence, inverse agonism; inhibition, % at 9.3 µM; actives 0.21% (n = 340,000); in the data active = inhibition above about 22%, passing the limit was not always enough;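 note: 0% = cells with DMSO and 100% = wells without cells with DMSO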
# Numbers without * were called inactive; / = no result given. In the library only some 1.9% were active in any assay of this set; here they are far more common.
SMILES,HTR5A ag,HTR5A inv ctr,bovine MsrA act,MOR-DOR ag,MsrA inhibitor,OPRM1-OPRD1 inv
CCOC(=O)c1[nH]c(C)c(C(=O)Nc2ccc(C)c(C)c2)c1C,13*,-37,-1,-3,-1,13
O=C(O)c1cccc(N2C(=O)C3CC=C(Cl)CC3C2=O)c1 (stereo not given),11*,-30,0,-1,0,6
Nc1cc(S(=O)(=O)C(F)(F)F)ccc1C(=O)O,12*,-44,-8,0,0,0
Cc1cccc(C(=O)O/N=C2\CCCc3ccccc32)c1,13*,-34,5,1,0,-6
CC(C)NC(=O)NC(=O)COC(=O)c1c2c(nc3ccccc13)CCC2,14*,-42,-2,4,-2,-34
COc1ccc(NC(=O)c2cc(-c3cc(C)cc(C)c3O)n[nH]2)cc1Cl,11*,-34,4,8,1,-42
CC1CC(=O)C2=C(C1)Nc1ccccc1N(C(=O)COc1ccccc1)C2c1ccco1 (stereo not given),-6,5,-8,-1,3,4
O=C1c2cccc3cccc(c23)C(=O)C1(O)O,-4,15,-4,-9,3,46*
CC1Nc2ncnc(N3CCN(c4ccccc4)CC3)c2N(Cc2ccc(Br)cc2)C1=O (stereo not given),-25,69*,-4,-13,-1,71*
C=CCN=C1CC(C)(C)CC(=O)/C1=C(\O)c1ccccc1,1,-16,-11,-4,1,19
CCNC(=O)O/N=C(\C)c1sc(-c2ccc(Cl)cc2)nc1C,-2,6,-4,0,4.6*,1
c1ccc(Cn2cc(CCOCc3ccccn3)c3ccccc32)cc1,/,/,/,/,0,/
COCCn1c(SCC(=O)Nc2cccc(OC)c2)nnc1-c1ccc(Cl)cc1,1,-10,-14,-1,2,7
O=C(Nc1ccc(N2CCN(C(=O)c3ccc(Cl)cc3)CC2)cc1)c1ccc(Br)o1,-3,8,-6,-1,0,5
O=C(NCc1ccccc1)[C@@H]1CCCN1C(=O)[C@@H]1CCCN1C(=O)c1cccs1,/,/,-1,/,-1,/
COc1ccc(N(CC(=O)N/N=C/c2ccc(N(C)C)cc2)S(=O)(=O)c2ccccc2)cc1,0,0,-3,-2,4.6*,8
CSc1nc(N)nc(SCC(=O)C23CC4CC(CC(C4)C2)C3)c1C#N,12*,-34,0,9,2,-47
COc1ccc(-c2ccc3c(n2)CCCN3S(=O)(=O)c2ccc(C(F)(F)F)cc2)cc1,/,/,/,/,0,/
O=C(NC1CCCC(C(F)(F)F)C1)c1ccc([N+](=O)[O-])o1 (stereo not given),14*,-19,3,5,0,-18
COc1cccc(NC(=O)CSCC(=O)O)c1,14*,-31,-14,-2,0,9
COCCN(Cc1ccc(C)cc1)C(=O)[C@@H](Cc1ccccc1)NC(=O)[C@H]1O[C@@H](n2ccc(=O)[nH]c2=O)[C@H](O)[C@@H]1O,/,/,/,/,0,/
CN1C(=O)NC(c2ccc(O)cc2)C(C(=O)c2cccs2)C1(O)C(F)(F)F (stereo not given),-4,0,-11,-2,4.5*,14
COc1ccc(CN2C[C@H](COCc3ccccc3)Oc3cccc(N4CCCC4)c3S2(=O)=O)cc1,/,/,/,/,1,/
Nc1nc(Cl)cc(N2CCC(c3cc(-c4ccc(Cl)cc4)n[nH]3)CC2)n1,14*,-12,-6,6,1,-33
CCCCNC(=O)C1c2ccccc2OCC(=O)N1Cc1ccc2c(c1)OCO2 (stereo not given),/,/,-2,/,-1,/
SMILES,HTR5A ag,HTR5A inv ctr,bovine MsrA act,MOR-DOR ag,MsrA inhibitor,OPRM1-OPRD1 inv
COc1c(F)c(F)c(C(=O)Nc2ccc(N3CCN(Cc4ccccc4)CC3)cc2)c(F)c1F,9.8*,-40,3,5,1,-30
CC(C)c1cc(C(=O)N2CCCC(N3CCN(c4ccc(F)cc4)CC3)C2)no1 (stereo not given),-5,21,-4,-4,1,19
COc1cc(/C=C2\SC(=S)N(NC(=O)c3ccccc3O)C2=O)ccc1O,-2,9,-2,-4,2,22
C[C@H](c1ccccc1)N1C[C@@H](COCc2ccccc2)Oc2cccc(N3CCCC3)c2S1(=O)=O,/,/,/,/,1,/
O=C(O)CCC(=O)Nc1ccccc1C(=O)NCCc1ccccc1,12*,20,-5,-2,-1,9
Cn1c(=O)cc2c3c(c(N4CCCCC4)ccc31)C(=O)c1ccccc1-2,/,/,-12,/,1,/
COc1ccc(N(CC(=O)N/N=C/c2ccccc2F)S(=O)(=O)c2ccccc2)cc1,3,-10,4,2,1,-10
C=CCNc1nc(N(c2ccccc2)c2ccccc2)nc(-n2ccnc2)n1,12*,3,0,4,-1,-17
O=C(CCN1C(=O)/C(=C/c2ccccc2F)SC1=S)NCCCN1CCOCC1,13*,-5,-2,0,0,1
COc1ccc(/C=N/Nc2ccccn2)cc1OC,/,/,-5,/,4.6*,/
Cc1cccc(-c2cc3nc(-c4ccccc4)cc(N4CCC5(CC4)OCCO5)n3n2)c1,12*,10,-15,1,1,-4
CCCc1ccc2c(C)cccc2n1,/,/,/,/,-2,/
N#Cc1ccc(C(C(=O)NC2CCCCC2)n2c(=O)c(-c3ccccc3)nc3ccccc32)cc1 (stereo not given),/,/,/,/,1,/
C=CC(=O)N1C/C(=C/c2ccc(F)cc2)C(=O)/C(=C\c2ccc(F)cc2)C1,-7,28,-6,-6,5.1*,29
O=C(O)CC(Cc1ccc(Cl)cc1)C(=O)Nc1ccccc1 (stereo not given),10*,-38,2,-1,0,7
CN1OC[C@@H]2CN(C(=O)c3ccc(C#N)cc3)[C@H](c3cccc(Br)c3)C[C@@H]21,/,/,/,/,-1,/
C#CCN1C[C@@]2(O)CC[C@@H](O)[C@@H](OC)[C@@H]2[C@@]1(C)[C@H](O)CC=C(C)C,/,/,/,/,0,/
O=S(=O)(c1ccc2c(c1)C(O)c1ccccc1CC2)C(F)(F)F (stereo not given),13*,-32,-2,7,1,-39
CN1CCN(C(=O)/C(=C/c2ccc(N(C)C)cc2)NC(=O)c2ccccc2)CC1,-3,9,-4,0,4.6*,-3
O=C1CC(c2cccc(Cl)c2)Cc2nc(N3CCOCC3)ncc21 (stereo not given),13*,13,-1,0,0,2
CCOc1cccc2sc(N(CCN(C)C)C(=O)/C=C/c3cccs3)nc12,13*,-46,-1,2,/,-10
O=C(CCCCCn1c(=S)[nH]c2ccc(N3CCOCC3)cc2c1=O)NCc1ccc2c(c1)OCO2,12*,-31,-3,-2,-1,9
O=C(O)c1ccc2c3c(cccc13)C(=O)N(c1ccccc1)C2=O,2,-6,-7,1,4,-4
CCN1CCN(c2c(S(=O)(=O)c3ccc(Cl)cc3)cnc3ccccc23)CC1,/,/,/,/,1,/

# Screening data as filed in PubChem.
